Structures are written as SMILES. Records with an inconclusive call do not appear. Unmarked numbers belong to inactive results. Activity calls are given as the source filed them. Calls come from the whole dose curve; as a rule, active = well fitted inhibition curve with a large enough effect; inconclusive = small, poorly fitted or top-dose-only effect; inactive = flat fitted curve, though single readings scatter.

Assay in all cases: qHTS profiling for inhibitors of Plasmodium falciparum proliferation (AID 504749); note: nearly all actives have a fitted effect of over 60% in size;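 for activity, negative = inhibition: 0% = DMSO vehicle and full inhibition = artemisinin control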
Common to all, as to conditions: P. falciparum in erythrocytes, SYBR Green DNA, 72 h; series mostly up to 28.7 µM
(In general: qHTS replaces the single test concentration by a dilution series.)

One test has as its system CP185. A digest of the protocol:
(§1)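 Parasite proliferation within erythrocytes, 72 h exposure. Endpoint: SYBR Green I fluorescence after overnight lysis at room temperature. Controls: 0.29 uM artemisinin, DMSO.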

The test system of the next test is CP191. A digest of the protocol: as §1
A further test relates to CP192. A digest of the protocol: as §1
For another test, the system named is CP194. Summed up:
as §1

The subject of another test is CP201. Summed up: as §1
The subject of a further test is CP211. A digest of the protocol: as §1
In the next test the test system is CP215. Summed up: as §1
Another test deals with CP217. Summed up:
as §1

The next test deals with CP237. Summed up: as §1
A further test relates to CP203. Summed up:
as §1
Potency is the fitted concentration of half-maximal effect.

Consider `Nc1nc(N)nc(NC2CC2)n1`, for which the Potency result with CP185, in the test with CP191, in the test with CP192, in the test on CP194, in the test on CP201 and in the test with CP211 was “inactive” each time. Besides, the Potency entry in the test on CP215, in the test with CP217 and in the test on CP237 was “inactive” each time.
For the molecule `O=c1[nH]oc2c1CCNC2`, the Potency result in the test on CP185, in the test with CP191, with CP192, in the test with CP194, in the test with CP201 and in the test on CP211 was “inactive” throughout. Also, the Potency entry with CP215, in the test with CP217 and in the test with CP237 was “inactive” in each case.
In the case of `O=c1oc2ccccc2c(O)c1Cc1c(O)c2ccccc2oc1=O`, the Potency entry in the test with CP185, with CP191, in the test on CP192, in the test with CP194, in the test with CP201 and in the test on CP211 was “inactive” in each case. Besides, the Potency entry with CP215, in the test with CP217 and in the test with CP237 was “inactive” each time.
On to `c1ccc2c(c1)sc1ccccc12`, for which the Potency result in the test with CP185, with CP191, in the test with CP192, in the test with CP194, with CP201 and with CP211 was “inactive” throughout. Moreover, the Potency result in the test on CP215, with CP217 and in the test on CP237 was “inactive” each time.
With `O=C1CN=C(c2ccccc2)c2cc([N+](=O)[O-])ccc2N1`, the Potency result in the test on CP185, in the test with CP191, in the test with CP192, with CP194, with CP201 and in the test on CP211 was “inactive” each time. For the same molecule, the Potency entry in the test with CP215, in the test on CP217 and in the test with CP237 was “inactive” in each case.
As for `O=C1Nc2ccc(Cl)cc2C(c2ccccc2)=NC1O` (configuration not stated), the Potency result in the test with CP185, in the test on CP191, with CP192, with CP194, in the test on CP201 and with CP203 was “inactive” in each case. Further, the Potency result in the test with CP211, in the test with CP217 and with CP237 was “inactive” throughout.
As for `COP(=S)(OC)Oc1ccc(SC)c(C)c1`, the Potency result in the test with CP185, in the test on CP191, in the test on CP192, in the test on CP194, in the test on CP201 and in the test on CP203 was “inactive” throughout. Moreover, the Potency entry in the test with CP211, in the test on CP215, in the test with CP217 and with CP237 was “inactive” each time.
Turning to `CN1C(=O)C(O)N=C(c2ccccc2)c2cc(Cl)ccc21` (configuration not stated), the Potency result in the test on CP185, with CP191, in the test on CP192, in the test with CP194, in the test on CP201 and in the test with CP203 was “inactive” each time. Besides, the Potency entry with CP211, with CP217 and in the test with CP237 was “inactive” each time.
Take `CCCCC/C=C\C/C=C\C/C=C\C/C=C\CCCC(=O)NCC(=O)O`: the activity, negative = inhibition with CP185 is 13.1% [at 2.67 µM]; in the test on CP191, 8.29% [at 2.67 µM]; in the test on CP192 it was -0.958% [at 2.67 µM]; with CP194 it was 0.793% [at 2.67 µM]; in the test on CP201, 1.43% [at 2.67 µM]; in the test with CP211 it was 8.66% [at 2.67 µM]. The activity, negative = inhibition in the test on CP215 was 4.08% [at 2.67 µM]; in the test on CP217, -11% [at 2.67 µM]; with CP237, 0.3% [at 2.67 µM].
`CN1C(=O)CCS(=O)(=O)C1c1ccc(Cl)cc1` (configuration not stated): the Potency result in the test with CP185, with CP191, in the test on CP192, in the test with CP194, with CP201 and in the test with CP211 was “inactive” each time. Also, the Potency entry in the test with CP215, in the test on CP217 and with CP237 was “inactive” throughout.
As to `O=C(O)CCCc1ccc(N(CCCl)CCCl)cc1`, the Potency entry with CP185, in the test on CP191, in the test with CP192, in the test on CP194, in the test on CP201 and in the test on CP211 was “inactive” each time. For the same molecule, the Potency entry with CP215, in the test with CP217 and in the test with CP237 was “inactive” each time.
As to `NCCc1ccc(O)cc1`, the Potency result with CP185, in the test on CP191, with CP192, in the test with CP194, with CP201 and with CP203 was “inactive” throughout. The Potency entry in the test on CP211, in the test on CP215, with CP217 and in the test on CP237 was “inactive” in each case.
For the molecule `Cc1nnc2n1-c1ccc(Cl)cc1C(c1ccccc1)=NC2`, the Potency entry with CP185, with CP191, with CP192, in the test on CP194, in the test with CP201 and with CP211 was “inactive” each time. For the same molecule, the Potency entry in the test on CP215, with CP217 and with CP237 was “inactive” in each case.
`CN1C(=O)COc2c(C(=O)NC3CN4CCC3CC4)cc(Cl)cc21` (configuration not stated): the Potency result in the test with CP185, in the test on CP191, in the test on CP192, in the test with CP194, in the test on CP201 and in the test with CP211 was “inactive” each time. Besides, the Potency entry in the test with CP215, in the test with CP217 and in the test on CP237 was “inactive” each time.
As for `CCC1(c2ccccc2)C(=O)N(COC)C(=O)N(COC)C1=O`, the Potency entry with CP185, in the test with CP191, in the test with CP192, in the test on CP194, in the test on CP201 and in the test with CP211 was “inactive” throughout. The Potency entry in the test with CP215, in the test with CP217 and in the test with CP237 was “inactive” in each case.
For `CCOC(=O)CC(SP(=S)(OC)OC)C(=O)OCC` (configuration not stated), the Potency entry in the test with CP185, in the test on CP191, in the test with CP192, with CP194, in the test with CP201 and with CP203 was “inactive” throughout. The Potency entry with CP211, with CP215, in the test on CP217 and with CP237 was “inactive” in each case.
As for `C[C@]12CCC(=O)C=C1CC[C@@H]1[C@@H]2CC[C@]2(C)C(=O)CC[C@@H]12`, the Potency result in the test with CP185, in the test on CP191, in the test with CP192, with CP194, with CP201 and in the test on CP211 was “inactive” throughout. Moreover, the Potency result in the test with CP215, with CP217 and in the test on CP237 was “inactive” each time.
Take `CN1C[C@H](C(=O)N[C@]2(C)O[C@@]3(O)[C@@H]4CCCN4C(=O)[C@H](Cc4ccccc4)N3C2=O)C=C2c3cccc4[nH]cc(c34)C[C@H]21`: the Potency in the test with CP185 was 3.98 µM (active); in the test with CP191, 1.58 µM (active); in the test on CP192, 8.49 µM (active); in the test on CP194, 13.5 µM (active); with CP201, 15.1 µM (active); in the test with CP211, 15.1 µM (active). Besides, the results for the Potency with CP215, in the test on CP217 and with CP237 were 5.36 µM (active), 1.41 µM (active) and 0.224 µM (active), respectively.
For `O=C1OC(c2ccc(O)c(S(=O)(=O)O)c2)(c2ccc(O)c(S(=O)(=O)O)c2)c2c(Br)c(Br)c(Br)c(Br)c21`, the Potency entry with CP185, in the test on CP191, in the test on CP192, in the test on CP194, with CP201 and in the test on CP211 was “inactive” in each case. Besides, the Potency entry in the test with CP215, in the test with CP217 and with CP237 was “inactive” in each case.
As for `COc1c2c(cc3c1OCO3)CCN(C)C2`, the Potency entry with CP185, in the test with CP191, in the test with CP192, with CP194, in the test on CP201 and in the test on CP203 was “inactive” each time. Moreover, the Potency result with CP215, in the test with CP217 and in the test with CP237 was “inactive” in each case.
Consider `Cc1ncsc1CCCl`, for which the Potency entry in the test with CP185, in the test on CP191, with CP192, in the test on CP194, with CP201 and in the test with CP211 was “inactive” each time. Further, the Potency entry with CP215, with CP217 and in the test on CP237 was “inactive” each time.
In the case of `Clc1cccc(SC2CCNCC2)n1`, the Potency result in the test on CP185, in the test with CP191, in the test on CP192, in the test with CP194, in the test on CP201 and with CP203 was “inactive” throughout. The Potency result in the test with CP211, in the test with CP215, in the test on CP217 and with CP237 was “inactive” throughout.
For the molecule `CCC(C)(C)c1ccc(O)cc1`, the Potency entry in the test on CP185, in the test on CP191, with CP192, in the test with CP194, in the test on CP201 and in the test on CP211 was “inactive” each time. Also, the Potency entry with CP215, with CP217 and in the test with CP237 was “inactive” in each case.
Regarding `CCCCCCCCCC(=O)O[C@H]1CC[C@H]2[C@@H]3CCC4=CC(=O)CC[C@@H]4[C@H]3CC[C@]12C`, the Potency entry in the test with CP185, with CP191, in the test on CP192, in the test on CP194, in the test with CP201 and in the test with CP211 was “inactive” each time. The Potency entry in the test on CP215, in the test with CP217 and with CP237 was “inactive” throughout.
Consider `C=C(C)[C@H]1CN[C@H](C(=O)O)[C@H]1CC(=O)O`, for which the Potency entry with CP185, in the test on CP191, in the test with CP192, in the test on CP194, in the test with CP201 and with CP203 was “inactive” each time. Besides, the Potency result in the test with CP211, with CP217 and in the test with CP237 was “inactive” each time.
For the molecule `O=P1(N(CCCl)CCCl)NCCCO1` (configuration not stated), the Potency result in the test on CP185, in the test on CP191, in the test on CP192, in the test with CP194, with CP201 and in the test on CP211 was “inactive” throughout. The Potency result with CP215, with CP217 and in the test with CP237 was “inactive” throughout.
As for `CN1C(=O)CC(=O)N(c2ccccc2)c2cc(Cl)ccc21`, the Potency result in the test with CP185, with CP191, in the test on CP192, in the test with CP194, in the test on CP201 and with CP211 was “inactive” in each case. Further, the Potency result with CP215, with CP217 and in the test on CP237 was “inactive” in each case.
Consider `COP(=S)(OC)Oc1ccc(S(=O)(=O)N(C)C)cc1`, for which the Potency entry with CP185, in the test on CP191, with CP192, in the test with CP194, in the test on CP201 and with CP203 was “inactive” in each case. In addition, the Potency result in the test with CP211, in the test with CP215, in the test with CP217 and in the test on CP237 was “inactive” in each case.
